This note sets out measurements from PubChem BioAssay.

Structures are written as SMILES. Active and inactive are the calls of the source. No rule for the calls is given here.

This assay in a line: inhibitors of hydroxyurea-induced Chk1 phosphorylation, primary screen, imaging, HeLa, phospho-Chk1 antibody, percent positive cells (AID 1186). As to conditions: hydroxyurea-induced phospho-Chk1 immunofluorescence imaging, higher = more signal.
For the compound `N#Cc1ccc(NN2C(C(O)c3ccccc3)C=CC3C(=O)N(c4ccccc4)C(=O)C32)cc1` (centres undefined), the z-score is 0.422 (inactive).
The value for `O=C(NCc1ccccc1)[C@]1(Cc2ccccc2)N=C(c2ccc(OCCCO)cc2)O[C@@H]1c1ccccc1` was -0.875 (inactive); that for `CC(C)CCC[C@@H](C)[C@H]1CC[C@@]2(C)C3=C(CC[C@]12C)[C@@]1(C)CC[C@H](OC(=O)C(C)(C)C)C(C)(C)C1CC3` (some centres undefined) was -1.13 (inactive).
`NC(=O)NCC#Cc1ccc2c(c1)[C@]1(C(=O)N2)[C@H](c2ccc(OCCO)cc2)N2[C@H](c3ccccc3)[C@H](c3ccccc3)OC(=O)[C@H]2[C@@H]1C(=O)N1CCCCCCC1`: the z-score is -0.0375 (inactive).
The value for `[N-]=[N+]=Nc1ccccc1[C@H]1OC(c2ccc(OCCCO)cc2)=N[C@@]1(Cc1ccccc1)C(=O)NCc1ccccc1` was -0.684 (inactive); that for `COCCOC(=O)N1C(=O)[C@@]2(c3cc(C#CCC(C(=O)OC)C(=O)OC)ccc31)[C@H](C(=O)N1CCCCCCC1)[C@H]1C(=O)O[C@H](c3ccccc3)[C@H](c3ccccc3)N1[C@@H]2c1ccc(O)cc1` was -0.15 (inactive); that for `C=CC[C@]1(C(=O)NCC(O)CO)N=C(c2ccc(OCCCO)cc2)O[C@H]1c1ccccc1N=[N+]=[N-]` (some centres undefined) was -0.353 (inactive).
The result for `O=C(Nc1cc(Br)ccc1C(=O)NCc1cccc(O)c1)c1ccccc1` reads 0.0071 (inactive); that for `CC1CC/C=C\[C@H]2OC34C=CCN(c5ccc(Cl)cc5)C(=O)[C@H]3N(C(CO)C(C)C)C(=O)[C@]4(C)C2C(=O)O1` (some centres undefined), -0.466 (inactive).
